Measurements taken from PubChem BioAssay (NCATS).
Values joined by “and” are separate entries in the source; they are usually repeats but may differ in a detail not shown here. Equal entries are not always repeated. Records with an inconclusive call do not appear. Active and inactive are the calls of the source. The call rests on the fitted dose curve; in most records, active means well fitted curve in the direction sought with a large enough effect; inconclusive means small, poorly fitted or top-dose-only effect, or another doubt; inactive means no such curve, though single readings can be large; an effect the other way counts as inactive or inconclusive.

Legend:
[1] = system: Hek293T; experiment: Primary qHTS to identify gynecologic anti-cancer compounds using libraries of approved drugs and bioactive compounds (AID 1345084); details: Gynecologic cancer cell panel viability, ATPlite luminescence, 48 h, control line for the selectivity index; series mostly up to 57.5 µM; further: nearly all actives have a fitted effect of over 55% in size
Procedure, shortened: (§1)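 Cells, 1,000 per well, plated 16 h, then exposed 48 h at 37 C to compounds. Viability by ATPlite luminescence after 15 min at room temperature.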

[2] = system: JEG-3; experiment: as above; details: Gynecologic cancer cell panel viability, ATPlite luminescence, 48 h; series mostly up to 57.5 µM
Procedure, shortened: as §1

[3] = system: OV90; experiment: as above; details: Gynecologic cancer cell panel viability, ATPlite luminescence, 48 h; series mostly up to 57.5 µM
Procedure, shortened: as §1

[4] = system: PA-1; experiment: as above; details: Gynecologic cancer cell panel viability, ATPlite luminescence, 48 h; series mostly up to 57.5 µM
Procedure, shortened: as §1

[5] = system: SKOV3; experiment: as above; details: Gynecologic cancer cell panel viability, ATPlite luminescence, 48 h; series mostly up to 57.5 µM
Procedure, shortened: as §1

[6] = system: Tov-21-G; experiment: as above; details: Gynecologic cancer cell panel viability, ATPlite luminescence, 48 h; series mostly up to 57.5 µM
Procedure, shortened: as §1

[7] = system: Tov112D; experiment: as above; details: Gynecologic cancer cell panel viability, ATPlite luminescence, 48 h; series mostly up to 57.5 µM
Procedure, shortened: as §1

[8] = Drug repurposing screens with cells derived from glioblastoma tumor samples (AID 1345199); details: GBM patient neurospheres viability, ATP luminescence, 48 h; further: nearly all actives have a fitted effect of over 40% in size
Procedure, shortened: (§2)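 Four patient lines of CD133+ GBM neurospheres were screened at several concentrations; hits were retested in those lines plus three slower-growing GBM lines, using 48-hour treatment and ATP-based viability.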

[9] = system: astro; experiment: as above; details: viability, ATP luminescence, 48 h; series mostly up to 45.9 µM
Procedure, shortened: as §2

[10] = at 45.9 µM (top of the series), tumour line B
[11] = at 45.9 µM (top of the series), tumour line D
[12] = at 46 µM (top of the series), tumour line A
[13] = at 46.1 µM (top of the series), tumour line C
On the % scale 0 is the no-effect control and ±100 the full control effect.

OCC(CO)N[C@H]1C[C@](O)(CO)[C@@H](O)[C@H](O)[C@H]1O
inactive: Potency [1] | Potency [2] | Potency [3] | Potency [4] | Potency [5] | Potency [6] | Potency [7] | activity, negative = cell killing [8, 10] -9.88% | activity, negative = cell killing [8, 11] 10.9% | activity, negative = cell killing [8, 12] -13.3% | activity, negative = cell killing [8, 13] -4.04% | Potency [9]

CC1(C)S[C@@H]2[C@H](NC(=O)Cc3ccccc3)C(=O)N2[C@H]1C(=O)O (tested in a mixture with another compound)
inactive: Potency [1] | Potency [2] | Potency [3] | Potency [4] | Potency [5] | Potency [6] | Potency [7] | activity, negative = cell killing [8, 10] -3.74% | activity, negative = cell killing [8, 11] -13.1% | activity, negative = cell killing [8, 12] -22.7% | activity, negative = cell killing [8, 13] -9.44% | Potency [9]

CC(=O)CCC(=O)O
inactive: Potency [1] | Potency [2] | Potency [3] | Potency [4] | Potency [5] | Potency [6] | Potency [7] | activity, negative = cell killing [8, 10] -11.2% | activity, negative = cell killing [8, 11] -13.2% | activity, negative = cell killing [8, 12] -21% | activity, negative = cell killing [8, 13] -0.404% | Potency [9]

CCCCc1ncc(/C=C(\Cc2cccs2)C(=O)O)n1Cc1ccc(C(=O)O)cc1
inactive: Potency [1] | Potency [2] | Potency [3] | Potency [4] | Potency [5] | Potency [6] | Potency [7] | activity, negative = cell killing [8, 10] -7.78% | activity, negative = cell killing [8, 11] 9.77% | activity, negative = cell killing [8, 12] -19.8% | activity, negative = cell killing [8, 13] -1.88% | Potency [9]

C[C@@H]1CCN(C(=O)[C@H](CCCN=C(N)N)NS(=O)(=O)c2cccc3c2NC[C@H](C)C3)[C@@H](C(=O)O)C1
inactive: Potency [1] | Potency [2] | Potency [3] | Potency [4] | Potency [5] | Potency [6] | Potency [7] | activity, negative = cell killing [8, 10] 7.31% | activity, negative = cell killing [8, 11] -6.42% | activity, negative = cell killing [8, 12] -6.41% | activity, negative = cell killing [8, 13] -2.45% | Potency [9]

O=C(O)COc1nn(Cc2ccccc2)c2ccccc12
inactive: Potency [1] | Potency [2] | Potency [3] | Potency [4] | Potency [5] | Potency [6] | Potency [7] | activity, negative = cell killing [8, 10] 0.429% | activity, negative = cell killing [8, 11] -3.69% | activity, negative = cell killing [8, 13] -16.4% | Potency [9]

O=C(O)Cc1sc(-c2ccccc2)nc1-c1ccc(Cl)cc1
inactive: Potency [1] | Potency [2] | Potency [3] | Potency [4] | Potency [5] | Potency [6] | Potency [7] | activity, negative = cell killing [8, 11] -34% and -7.66% | activity, negative = cell killing [8, 12] -38.9% | activity, negative = cell killing [8, 13] -4.36% and -11.1% | Potency [9]

CN1[C@@H]2CC[C@H]1CC(OC(=O)C(O)c1ccccc1)C2 (some centres undefined)
inactive: Potency [1] | Potency [2] | Potency [3] | Potency [4] | Potency [5] | Potency [6] | Potency [7] | activity, negative = cell killing [8, 10] -0.798% and -13.6% and 4.01% | activity, negative = cell killing [8, 11] -19% and -5.08% and -5.73% | activity, negative = cell killing [8, 13] 11.2% and -12.9% and 5.16% | Potency [9]

O=C1O[C@H](CO)[C@@H](O)[C@H](O)[C@H]1O
inactive: Potency [1] | Potency [2] | Potency [3] | Potency [4] | Potency [5] | Potency [6] | Potency [7] | activity, negative = cell killing [8, 10] -6.95% | activity, negative = cell killing [8, 11] 6.72% | activity, negative = cell killing [8, 13] 0.13% | Potency [9]

CC(C)(C)C(=O)NCCCC(=O)O
inactive: Potency [1] | Potency [2] | Potency [3] | Potency [4] | Potency [5] | Potency [6] | Potency [7] | activity, negative = cell killing [8, 10] -17.2% | activity, negative = cell killing [8, 11] -2.84% | activity, negative = cell killing [8, 13] -20.2% | Potency [9]

COc1cc(C)c(Cc2cnc(N)nc2N)cc1OC
inactive: Potency [1] | Potency [2] | Potency [3] | Potency [4] | Potency [5] | Potency [6] | Potency [7] | activity, negative = cell killing [8, 10] -4.72% | activity, negative = cell killing [8, 11] -19.5% | activity, negative = cell killing [8, 13] -26.1% | Potency [9]

CN1[C@@H]2CC(OC(=O)[C@H](CO)c3ccccc3)C[C@H]1[C@@H]1O[C@@H]12 (some centres undefined)
inactive: Potency [1] | Potency [2] | Potency [3] | Potency [4] | Potency [5] | Potency [6] | Potency [7] | activity, negative = cell killing [8, 10] -8.37% and 0.366% | activity, negative = cell killing [8, 11] -25.9% and -16.8% | activity, negative = cell killing [8, 13] 15.6% and -2.3% | Potency [9]

CC[C@@]1(c2ccccc2)NC(=O)N(C)C1=O
inactive: Potency [1] | Potency [2] | Potency [3] | Potency [4] | Potency [5] | Potency [6] | Potency [7] | activity, negative = cell killing [8, 10] -13.7% | activity, negative = cell killing [8, 11] -9.17% | activity, negative = cell killing [8, 13] 9.18% | Potency [9]

Nc1ccc(S(=O)(=O)Nc2ccccc2)cc1
inactive: Potency [1] | Potency [2] | Potency [3] | Potency [4] | Potency [5] | Potency [6] | Potency [7] | activity, negative = cell killing [8, 10] 11.7% | activity, negative = cell killing [8, 11] -2.38% | activity, negative = cell killing [8, 13] -16.6% | Potency [9]
